Results published in PubChem BioAssay (NCI).
Compounds without any hit were thinned out: in the full panel of roughly 79,000, 15% have a hit. No stated cut-off is given here; in the data, active means growth inhibition above about 70%; inactive means the rest.

Assays:
[1] = NCI Yeast Anticancer Drug Screen. Data for the rad50 strain (AID 155);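 further: 0% = growth of vehicle-only cultures of the same strain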; conditions: S. cerevisiae rad50 strain growth inhibition; at 50.0 µM; active compounds read high
Procedure, shortened: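 Relative growth inhibition (compound vs vehicle) was measured in yeast with a defined repair-gene alteration.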

[2] = NCI Yeast Anticancer Drug Screen. Data for the mec2-1 strain (AID 157); conditions: S. cerevisiae mec2-1 strain, at 50.0 µM, active compounds read high
Procedure, shortened: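 Yeast mec2-1 mutant treated with compound. Readout: growth inhibition vs vehicle controls.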

[3] = NCI Yeast Anticancer Drug Screen. Data for the sgs1 mgt1 strain (AID 161);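 further: 0% = growth of cultures given vehicle only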; conditions: S. cerevisiae sgs1 mgt1 strain, at 50.0 µM, active compounds read high
Procedure, shortened: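 Inhibition of yeast growth, normalised to vehicle-treated controls, is reported for a strain bearing genetic alterations in DNA damage repair.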

[4] = NCI Yeast Anticancer Drug Screen. Data for the cln2 rad14 strain (AID 165);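 further: 0% = growth equal to vehicle treated cultures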; conditions: S. cerevisiae cln2 rad14 strain, at 50.0 µM, active compounds read high
Procedure, shortened: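 cln2 rad14 yeast strain; compound exposure; growth inhibition read vs vehicle controls.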

[5] = NCI Yeast Anticancer Drug Screen. Data for the bub3 strain (AID 167); conditions: S. cerevisiae bub3 mutant strain, at 50.0 µM, active compounds read high
Procedure, shortened: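 Screening used yeast with an engineered genetic alteration affecting cell cycle control. Compound-exposed cultures were compared with vehicle cultures, and reduced growth was taken as inhibition.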

[6] = NCI Yeast Anticancer Drug Screen. Data for the mlh1 rad18 strain (AID 175); conditions: S. cerevisiae mlh1 rad18 strain growth inhibition; at 50.0 µM; active compounds read high
Procedure, shortened: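 Yeast w/ defined DNA-repair lesions; compound exposure; growth vs vehicle controls → % inhibition.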

Measured: growth inhibition

Cc1ccc(NC(=O)COc2ccccc2)c(C)c1
inactive: [1] 4.35% | [2] 19.9% | [3] 15.9% | [4] -4.25% | [5] 28.3% | [6] 28.4%

O=C1C=C(Nc2ccccc2C(=O)CC(=O)C(=O)Nc2cccc([N+](=O)[O-])c2)c2ccccc2C1=O
inactive: [1] -15.2% | [2] 12.3% | [3] -7.2% | [4] 12.3% | [5] -15.5% | [6] -7.1%

O=C(Nc1ccccc1)c1cc(S(=O)(=O)n2cc[nH]c2=O)c(S)cc1Cl
inactive: [1] 9.5% | [2] 3.6% | [3] 5.1% | [4] -5.1% | [5] 2.65% | [6] 13.2%

CCc1n[nH]c(=O)n1/N=C/c1c(O)ccc2ccccc12
inactive: [1] 0.45% | [2] 10.8% | [3] 1.05% | [4] 9.05% | [5] 6% | [6] 18.9%

ClCc1nnc(-c2ccccc2)o1
inactive: [1] 14.8% | [2] -2.9% | [3] -16.2% | [4] -43% | [5] -16.2% | [6] -4.75%

COC(=O)C(=O)C(C(=O)C(=O)Nc1ccc([N+](=O)[O-])cc1)c1nc2ccccc2[nH]c1=O (configuration not stated)
inactive: [1] 10.1% | [2] -5.95% | [3] 19.5% | [4] 15.4% | [5] 11.7% | [6] 29.5%

OCC1OC(n2cnc3c([Se]Cc4ccccn4)ncnc32)C(O)C1O (configuration not stated)
inactive: [1] 40% | [2] -0.6% | [3] 32% | [4] -3.75% | [5] -3.4% | [6] 7.5%

NC(=O)C(=CNC(=S)Nc1cccc(C(F)(F)F)c1)C(N)=O
inactive: [1] -45% | [2] -44.5% | [3] -14.8% | [4] 16.4% | [5] 5.5% | [6] -56%

COc1cc(C)cc2c(-c3c(O)cc(O)c4c3CC(C)N[C@H]4C)cc(-c3cc(-c4c(O)cc(O)c5c4CC(C)N[C@H]5C)c4cc(C)cc(OC)c4c3O)c(O)c12 (some centres not stated)
inactive: [1] 15.2% | [2] -20.4% | [3] 7.9% | [4] 18.9% | [5] -13.9% | [6] 16.5%

CN1C(=O)c2c(ccc3c2OCO3)C2C(O)Cc3cc4c(cc3C21)OCO4 (configuration not stated)
inactive: [1] 6.85% | [2] 9.9% | [3] 21.8% | [4] 27.9% | [5] 7.15% | [6] -51%

O=S(=O)(Nc1ncccn1)c1ccc(N=NSC2=NC=NC3=NC=NC32)cc1 (configuration not stated)
inactive: [1] 21.3% | [2] 17.4% | [3] 20.5% | [4] 4% | [5] 0.05% | [6] 11.8%

O=Cc1ccccc1S(=O)(=O)O
inactive: [1] 6.65% | [2] 7.4% | [3] -6.5% | [4] -45.4% | [5] 11.2% | [6] -13.2%

O=C(O)Cc1ccc(N2N=C(c3ccccc3)CC2=O)cc1
inactive: [1] 5.3% | [2] -5.05% | [3] -13.6% | [4] 35% | [5] 22.4% | [6] -9.3%

CC/C=C(\C)C(C#N)(CCC)C(=O)OCC (configuration not stated)
inactive: [1] -1.8% | [2] -34.1% | [3] -20.9% | [4] -0.75% | [5] -25.6% | [6] -31.7%

CCCCCCCC(=O)Nc1ccc(-n2c(=O)cc(C)n2C)cc1
inactive: [1] 15.7% | [2] -1.25% | [3] 12.2% | [4] -32% | [5] -7.7% | [6] 14.1%

CC(=O)OCC(=O)C1(O)CCC2C3CCC4=CC(=O)CCC4(C)C3(SC#N)CC(=O)C21C (configuration not stated)
inactive: [1] -8% | [2] 19.9% | [3] 27.2% | [4] 13.2% | [5] 11.8% | [6] 2.45%

O=[N+]([O-])c1ccc2c(Cl)[nH]nc2c1
inactive: [1] 35.1% | [2] 27.6% | [3] 29.8% | [4] 30.8% | [5] 39% | [6] 23.9%

CCCCCCC1=CC(=O)CC(=O)C1
inactive: [1] 25.9% | [2] 7.1% | [3] 16.6% | [4] 13.6% | [5] 18% | [6] 4.25%

CCOC(=O)NC(CC)CO (configuration not stated)
inactive: [1] -13.1% | [2] -22.9% | [3] -14% | [4] 16.1% | [5] 5.55% | [6] -6.9%

c1ccc(CCc2ccncc2)cc1
inactive: [1] -3.05% | [2] -22.6% | [3] -8.35% | [4] -26.5% | [5] 3.6% | [6] -13.3%

N#CC(C#N)=C(C#N)Nc1ccc(F)cc1
inactive: [1] 1% | [2] -10.4% | [3] -16.6% | [4] -6.5% | [5] -13.4% | [6] -0.4%

CC(C)c1cccc(C(C)C)c1NC(=O)C(=O)C(C(=O)c1ccccc1-c1ccccc1)C1OC(=O)c2ccccc21 (configuration not stated)
inactive: [1] 8.2% | [2] 3.8% | [3] 19.6% | [4] -49.2% | [5] -3.05% | [6] 8%

COc1c2occc2c(N)c2ccc(=O)oc12
inactive: [1] -5.95% | [2] -4.4% | [3] -8.2% | [4] -14.5% | [5] -1.55% | [6] -9.95%

Cn1c(=O)c2[nH]c(SC3CCCCC3)nc2n(C)c1=O
inactive: [1] 19.2% | [2] 11.4% | [3] 18.6% | [4] 11.3% | [5] 35.8% | [6] 8.9%

O=C1OC(c2cccc(Cl)c2)=N/C1=C\c1ccc(Cl)cc1
inactive: [1] 20.4% | [2] 16.6% | [3] 16.6% | [4] 11.2% | [5] 7.5% | [6] 0.6%

CC#Cc1c(O)c2c(c(O)c1C#CC)C(=O)c1ccccc1C2=O
inactive: [1] -1.3% | [2] -30% | [3] -25.4% | [4] -8.95% | [5] -3% | [6] -29.8%

O=Cc1c2c(cc3c1CC1(C3)Cc3cc4c(c(C=O)c3C1)CCCC4)CCCC2
inactive: [1] 5.25% | [2] 11.6% | [3] 4.4% | [4] 25.3% | [5] 17.3% | [6] 25.1%

CCCCCOS(=O)(=O)O
inactive: [1] -0.3% | [2] 4.3% | [3] -0.6% | [4] -11% | [5] -0.25% | [6] 5.3%

OCc1ccccc1C(c1ccc(O)cc1)c1ccc(O)cc1
inactive: [1] 26.3% | [2] -7.9% | [3] 28.9% | [4] 18% | [5] 12.7% | [6] 5.15%

CCCCCC#CC(=O)OC
inactive: [1] -14.8% | [2] 1.45% | [3] -17.4% | [4] 9.95% | [5] -2.2% | [6] 2.75%

CC(=O)Nc1ccc(/C=C2\SC(=S)N(/C=C3/C(=O)N(c4ccccc4)N=C3C)C2=O)cc1
inactive: [1] 12.6% | [2] -3% | [3] 4% | [4] 7% | [5] -2.85% | [6] 7%

COc1ccc2c(c1)CCC1C2CCC2(C)C(=O)C(n3cnc4c(SC)ncnc43)CC12 (configuration not stated)
inactive: [1] 42.3% | [2] 19.6% | [3] 58.4% | [4] 29.1% | [5] 25.2% | [6] 46.9%

Cc1cc(N)ccc1N=Nc1ccc(Sc2ccc(N=Nc3c(S(=O)(=O)O)cc4cc(S(=O)(=O)O)c(N=Nc5ccc([N+](=O)[O-])cc5)c(N)c4c3O)cc2)cc1
inactive: [1] -77% | [2] -27.9% | [3] -32.4% | [4] -95.8% | [5] -65.8% | [6] -27.9%

C=C(C)C1CC(=O)C2(C)C(C1)OC(=O)C2C(=O)OCC (configuration not stated)
inactive: [1] 11.6% | [2] -0.65% | [3] -8.3% | [4] 8.95% | [5] 0.1% | [6] -6.65%

CC(C)CCNC(=O)CS(=O)(=O)c1ccc(N)cc1
inactive: [1] -2.15% | [2] -3.05% | [3] -11.9% | [4] -34.2% | [5] -23.1% | [6] -8.55%

O=C(O)CCC(=O)c1ccc[nH]1
inactive: [1] 7.3% | [2] -23.2% | [3] -30.1% | [4] 19.2% | [5] 15.1% | [6] -19.1%

CC(=O)c1ccc(OCc2ccccc2)cc1OCc1ccccc1
inactive: [1] 7% | [2] 4.5% | [3] -9.8% | [4] 11.7% | [5] 4.8% | [6] -18.6%
